Compound activity: PubChem BioAssay, several laboratories
The list is not random: actives were taken first. Their share in the collection is about 3.7%.
Rce1 inh = inhibitors of yeast Ras-converting enzyme | calls only | hit rate 0.27% among 290,000 | yeast membranes, quenched prenylated peptide cleavage fluorescence | AID 2563 | Q03530;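 active means fall in fluorescence gain of 50% or more versus controls, with final raw signal at or below 3038400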;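 further: plate controls were neutral control wells for no effect and wells lacking membranes for full effect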
Target sequence (Q03530 whole entry, looked up): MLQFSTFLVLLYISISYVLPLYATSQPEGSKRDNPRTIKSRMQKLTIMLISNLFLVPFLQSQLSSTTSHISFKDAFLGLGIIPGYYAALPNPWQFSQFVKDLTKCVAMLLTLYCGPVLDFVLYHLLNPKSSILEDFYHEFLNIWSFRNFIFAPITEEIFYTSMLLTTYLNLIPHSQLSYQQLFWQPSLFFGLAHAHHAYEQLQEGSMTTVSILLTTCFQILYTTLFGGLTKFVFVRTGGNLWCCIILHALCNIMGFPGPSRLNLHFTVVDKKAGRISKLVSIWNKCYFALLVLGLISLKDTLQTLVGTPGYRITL
tim23-1 inh = growth inhibitors of tim23-1 mutant yeast. inhibition, % at 20 µM. S. cerevisiae tim23-1 growth, BacTiter-Glo luminescence, 24 h. hit rate 1.3% among 330,000;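 active means growth inhibition of the mutant yeast at or above 50%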;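 further: temperature-sensitive mutant grown at 25 °C; plate controls were DMSO-treated mutant yeast for no effect and medium wells lacking yeast for full effect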
TIM10 inh = inhibits growth of TIM10 yeast strain | inhibition, % at 10 µM | hit rate 1.4% among 330,000 | S. cerevisiae TIM10 strain growth, BacTiter-Glo luminescence, 24 h;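 active means inhibition of 40% or more at the single tested concentration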;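 further: wild-type TIM10 isogenic control strain grown at permissive 25 °C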
PfHsp90 set2 = growth inhibition of yeast expressing Plasmodium Hsp90; S. cerevisiae expressing PfHsp90, BacTiter-Glo ATP, 48 h; yeast lacking PDR1 and PDR3 efflux regulators; inhibition, % at 9.4 µM; hit rate 0.32% among 310,000; AID 504621;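 active means every replicate shows inhibition above about 80%, whatever the replicate mean, limit read from the data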;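 further: 0% = DMSO neutral controls and 100% = 20 µM radicicol positive controls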
tim10-1 inh = tim10-1 yeast growth inhibition; hit rate 2.2% among 330,000; S. cerevisiae tim10-1 ts strain growth, BacTiter-Glo, 24 h; inhibition, % at 20 µM;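 active means inhibition of at least 40%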;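 further: mutant grown at 25 °C; 0% = DMSO wells with yeast and 100% = wells holding no yeast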
tim10 confirm = TIM10 yeast growth inhibition, confirmed; shares compounds with TIM10 inh; S. cerevisiae tim10 strain growth, BacTiter-Glo luminescence, 24 h; inhibition, % at 10 µM; hit rate 63% among 4,600;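 active means inhibition of yeast growth at or above a set limit in either of two replicates at 10 µM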;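 further: this counterscreen used the strain with wild-type TIM10; 0% = yeast with DMSO and 100% = medium wells lacking yeast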
tim23-1 confirm = confirmation of tim23-1 mutant yeast growth inhibitors; hit rate 83% among 4,400; shares compounds with tim23-1 inh; S. cerevisiae tim23-1 growth, BacTiter-Glo luminescence, 24 h; AID 463218; inhibition, % at 20 µM;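 active means inhibition above about 39% in either of two replicate wells at 20 µM, limit read from the data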;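 further: temperature-sensitive tim23-1 mutant grown at 25 °C; 0% = DMSO wells with yeast and 100% = medium wells without yeast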
* hit, by the source's call; i = inactive; x = not tested or not shown.

SMILES	Rce1 inh	tim23-1 inh	TIM10 inh	PfHsp90 set2	tim10-1 inh	tim10 confirm	tim23-1 confirm
CC(C)(C)NC(=S)NC(=O)C12CC3CCC(CC(C3)C1)C2	i	50.1*	44.8*	11.9	35.6	-12.2	59.4*
CC(C)C[C@H](NC(=O)c1nc[nH]c1C(=O)N1CCN(c2ccccc2)CC1)C(=O)OCc1ccccc1	i	20.4	13.5	11.0	20.1	x	x
O=C(N/N=C/c1ccccc1O)c1ccc2c(c1)OCO2	i	66.8*	50.5*	3.7	30.8	43.1*	74.2*
CCCCC(=O)Nc1cccc2c1C(=O)N(c1ccccc1)C2=O	i	50.2*	43.3*	-9.6	32.0	39.8*	51.7*
COc1cccc(NC(=O)c2ccco2)c1	i	33.9	18.0	2.5	6.1	x	x
N#Cc1ccc(CSc2nnc(-c3ccccn3)n2-c2ccccc2)cc1	i	14.3	-9.5	-1.3	-4.2	x	x
O=C(Nc1ccc(N2CCOCC2)nc1)c1cccs1	i	50.4*	55.0*	3.3	25.8	43.3*	68.0*
Cc1cc(C)c2[nH]c(=O)c(CN(Cc3nnnn3C3CCCC3)C3CCCCC3)cc2c1	i	x	x	12.8	x	x	x
Cc1cccc(N(CC(=O)NCc2ccc(F)cc2)C(=O)c2ccco2)c1	i	5.8	-8.1	-5.4	3.3	x	x
Nc1nc(-c2cc(-c3ccccc3)no2)cs1	i	79.7*	51.2*	13.1	25.8	58.5*	75.3*
CO/C(N)=C(\C#N)N=Cc1ccccc1Cl	i	51.5*	46.8*	11.3	23.0	11.2	64.3*
C(=N\Nc1nc2ccccc2[nH]1)/c1cccc2cccnc12	i	54.9*	67.3*	10.1	26.0	54.6*	48.5*
CSC1=NC(=O)/C(=C\c2cccc3ccccc23)S1	i	76.1*	41.5*	-7.3	11.7	25.8	51.3*
O=C(c1ccco1)N1CCN(c2nnc(-c3ccccc3)c3ccccc23)CC1	i	51.0*	40.0	-6.6	32.4	5.0	29.8
O=C(N/N=C/c1ccco1)c1cc2ccccc2o1	i	65.9*	41.1*	9.7	22.8	12.1	63.8*
CCOc1ccc(C2=NNC(c3cccs3)=Nc3ccc(OCC)cc32)cc1	i	55.0*	51.8*	x	28.9	44.0*	68.2*
O=C(COc1ccc2c3c(c(=O)oc2c1)CCCC3)NCc1ccccn1	i	18.1	0.8	-11.3	12.4	x	x
COc1ccc2c(c1)C(=O)N1[C@H]3c4cc(OC)ccc4OC[C@@H]3[C@H](c3ccccc3)[C@]1(C)C(=O)N2	x	6.5	-4.5	-36.4	25.1	x	x
Cc1ccc2oc(C(=O)N3CCC(O)(c4ccccc4)CC3)c(C)c2c1	i	49.0	8.7	-21.5	28.4	x	x
COc1ccc(-c2c(NC(=O)c3ccco3)oc3c(C)cccc3c2=O)cc1	i	50.6*	25.8	-0.8	34.5	x	42.8*
O=C(N/N=C/c1cc(Br)cc(Cl)c1O)c1ccc2c(c1)OCO2	i	57.1*	43.5*	-48.8	-3.2	31.4*	56.6*
Cc1cc(C(=O)NCc2ccccc2Cl)n(-c2ccccc2)n1	i	2.1	4.6	-10.7	5.9	x	x
CC(=O)OC/C=C(\C)CCC=C(C)C	x	-7.0	-6.9	-7.3	-3.2	x	x
COc1cccc(/C=N/NC(=O)c2csc(-n3nc(C)cc3C(F)(F)F)n2)c1	i	21.9	23.4	1.1	34.6	x	x
O=C(/C=C\Nc1ccccn1)c1ccccc1	i	51.8*	48.3*	-12.1	10.8	51.5*	79.5*
SMILES	Rce1 inh	tim23-1 inh	TIM10 inh	PfHsp90 set2	tim10-1 inh	tim10 confirm	tim23-1 confirm
Cc1ccc2nc(N(CCCN(C)C)C(=O)c3cc(-c4cccs4)nc4ccccc34)sc2c1	i	60.4*	40.6*	-42.4	39.6	41.6*	30.8
COc1cccc2cc(C(=O)NCCc3ccccc3)oc12	i	62.0*	50.3*	-11.3	31.8	37.4*	76.7*
O=C(Nc1ccc(N2CCN(c3ncccc3C(F)(F)F)CC2)nc1)c1cccs1	i	67.1*	44.5*	13.5	37.0	53.0*	81.9*
COC(=O)c1ccccc1NC(=O)c1nc(S(=O)(=O)Cc2ccccc2)ncc1Cl	i	38.4	28.4	-5.4	38.3	x	x
Cc1[nH]c2ccccc2c1N=Nc1ccccc1F	i	71.8*	50.5*	1.0	-18.0	55.3*	-51.0
CC(C)CN(C(=O)Cn1c(Cl)nc2c1c(=O)n(C)c(=O)n2C)C1CCS(=O)(=O)C1 (stereo not given)	i	14.8	-5.7	1.5	4.3	x	x
CCCc1ccc(C(=O)O/N=C(\N)c2ccccn2)cc1	i	50.5*	51.6*	7.2	33.8	64.3*	57.0*
Cc1ccccc1CSc1ccc(-c2ccc3c(c2)OCO3)nn1	i	22.6	30.3	17.6	19.7	x	x
O=Nc1ccc(NOC(=O)c2ccccc2Br)cc1	i	56.6*	61.5*	3.1	20.3	59.9*	72.9*
Cc1cccc(/C(N)=N/OC(=O)c2ccc(F)cc2)c1	i	69.6*	73.4*	19.6	38.3	79.8*	44.7*
Oc1c(C(Nc2cccc(C(F)(F)F)c2)c2cccnc2)ccc2cccnc12 (stereo not given)	i	30.8	-5.3	10.6	12.3	x	x
O=C(OCc1cnc(Cl)s1)c1cccs1	i	9.0	-6.4	-10.2	7.2	x	x
Cc1[nH]c2ccccc2c1N=Nc1cc(C(=O)O)cc(C(=O)O)c1	i	3.6	-8.4	x	-2.9	x	x
Cc1cc(O)cc(C)c1NS(=O)(=O)c1ccc2ccccc2c1	i	6.7	-0.3	3.9	5.4	x	x
COn1c(=O)c(-c2cccs2)[n+]([O-])c2ccccc21	i	51.5*	43.4*	-61.8	36.2	1.1	63.7*
CC(C)c1ccc(/C=C/C(=O)NC(=S)NN2CCOCC2)cc1	i	54.3*	26.8	4.8	29.4	x	36.3
COc1ccc(CN(CCC(C)C)S(=O)(=O)c2ccccc2Br)cc1	x	34.1	-21.4	14.6	21.3	x	x
CCOC(=O)c1cccc(NC(=O)c2cccs2)c1	i	57.1*	64.7*	11.5	36.5	56.6*	80.2*
COc1ccc(Cl)cc1NC(=O)CSc1nc(N2CCCCC2)nc(N2CCCCC2)n1	i	5.1	16.2	8.9	8.1	x	x
COc1ccc(C(=O)NC(=S)N(C)C2CCCCC2)cc1Br	i	54.6*	42.2*	-45.5	37.6	13.1	48.5*
C#CCOCCOCCOCCNc1nc(N2CCN(C(=O)CCCCCCCCCCNC(=O)[C@H]([C@@H](C)CC)n3cc(CCCCCN)nn3)CC2)nc(N2CCN(C(=O)CCCCCCCCCCNC(=O)[C@H]([C@@H](C)CC)n3cc(CCCCN=C(N)N)nn3)CC2)n1	x	40.4	-8.8	20.8	13.6	x	x
O=S(=O)(Nc1ccc2oc(-c3ccccc3)nc2c1)c1ccccc1	i	73.8*	45.4*	-24.4	36.6	36.5*	65.8*
Cc1ccc(-n2ncc3c(SCc4cccnc4)ncnc32)c(C)c1	i	x	x	3.9	x	x	x
CC(C)NC(C(=O)Nc1cc(Cl)cc(Cl)c1)c1ccccc1 (stereo not given)	i	19.4	14.1	-7.9	26.2	x	x
O=C(Nc1ccc(Cl)c(S(=O)(=O)Nc2ccccc2Cl)c1)c1cccs1	i	52.9*	44.7*	-62.0	32.6	46.0*	69.0*
